Activity calls are given as the source filed them. The calls were made as follows: active = hit-call score of the fitted dose curve at least 0.9, where 1 is the maximum; inactive = score below 0.9.
What was measured:
Details in all cases: mRNA level, 48 h; actives raise or lower the signal
[1] = read-out: Cytochrome P450 (CYP1A2), CYP1A2 (gene 1544); experiment: LTEA_HepaRG_CYP1A2: Life Technologies and Expression Analysis (LTEA) Assay for Cytochrome P450 (CYP1A2) using HepaRG (AID 2283479)
Summary of the method: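 Assesses CYP1A2 mRNA in human HepaRG liver cells after 48 h chemical exposure at up to 100 uM. Values come from qRT-PCR with bidirectional curve fitting relative to DMSO.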

[2] = read-out: cysteine-aspartic acid protease (CASP8), CASP8 (gene 841); experiment: LTEA_HepaRG_CASP8: Life Technologies and Expression Analysis (LTEA) Assay for cysteine-aspartic acid protease (CASP8) using HepaRG (AID 2283480)
Summary of the method: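 qRT-PCR readout of CASP8 mRNA, normalized to three housekeeping genes, after 48 h chemical exposure of HepaRG cells; 8-point half-log series, top 100 uM, 0.5% DMSO vehicle. Bidirectional curve fitting against DMSO baseline.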

[3] = read-out: Cytochrome P450 (CYP2B6), CYP2B6 (gene 1555); experiment: LTEA_HepaRG_CYP2B6: Life Technologies and Expression Analysis (LTEA) Assay for Cytochrome P450 (CYP2B6) using HepaRG (AID 2283481)
Summary of the method: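 Using 48 h treatment of HepaRG cells in serum-free induction medium, concentrations spanned half-log steps from 100 uM in 0.5% DMSO vehicle. CYP2B6 mRNA induction or loss is scored by qRT-PCR against DMSO.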

[4] = read-out: Cytochrome P450 2C19 (Homo sapiens) (UniProt P33261); experiment: LTEA_HepaRG_CYP2C19: Life Technologies and Expression Analysis (LTEA) Assay for CYP2C19 using HepaRG (AID 2283482)
Summary of the method: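 Human HepaRG liver cells received test chemicals for 48 h (highest 100 uM, half-log dilutions in 0.5% DMSO). CYP2C19 mRNA induction or loss is read by multiplexed qRT-PCR and fitted in both directions versus vehicle.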

CYP2C8 (gene 1558) = experiment: LTEA_HepaRG_CYP2C8: Life Technologies and Expression Analysis (LTEA) Assay for CYP2C8 using HepaRG (AID 2283483)
Summary of the method: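 HepaRG (human liver line), 48 h chemical exposure, 8-pt half-log series from 100 uM, 0.5% DMSO vehicle. Readout: CYP2C8 transcript by qRT-PCR, housekeeping-normalized. Bidirectional fit vs DMSO baseline.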

CYP2C9 (gene 1559) = experiment: LTEA_HepaRG_CYP2C9: Life Technologies and Expression Analysis (LTEA) Assay for CYP2C9 using HepaRG (AID 2283484)
Summary of the method: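 HepaRG, 48 h dosing, 8-pt half-log series, top 100 uM, 0.5% DMSO vehicle. Read-out: CYP2C9 transcript by TaqMan qRT-PCR, housekeeping-normalized (ACTB/GAPDH/POLR2A). Gain or loss fitted vs DMSO baseline.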

CYP2E1 (gene 1571) = experiment: LTEA_HepaRG_CYP2E1: Life Technologies and Expression Analysis (LTEA) Assay for CYP2E1 using HepaRG (AID 2283485)
Summary of the method: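 CYP2E1 transcript was measured by TaqMan qRT-PCR in human HepaRG cultures after 48 h chemical exposure (top 100 uM, half-log steps, 0.5% DMSO vehicle). Housekeeping-gene normalization; gain or loss fitted relative to DMSO baseline.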

[5] = read-out: Cytochrome P450 3A4 (Homo sapiens) (UniProt P08684); experiment: LTEA_HepaRG_CYP3A4: Life Technologies and Expression Analysis (LTEA) Assay for CYP3A4 using HepaRG (AID 2283487)
Summary of the method: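 In a human hepatic line (HepaRG), duplicate wells were treated 48 h with up to 100 uM chemical in half-log dilutions. Endpoint: CYP3A4 mRNA induction or loss relative to 0.5% DMSO vehicle, by qRT-PCR.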

[6] = read-out: Early growth response protein 1 (EGR1) transcription factor, EGR1 (gene 1958); experiment: LTEA_HepaRG_EGR1: Life Technologies and Expression Analysis (LTEA) Assay for Early growth response protein 1 (EGR1) transcription factor using HepaRG (AID 2283490)
Summary of the method: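 HepaRG, 48 h exposure, 8-pt half-log series from 100 uM, 0.5% DMSO vehicle; EGR1 transcript by TaqMan qRT-PCR (Fluidigm array), housekeeping-normalized; bidirectional fit relative to DMSO baseline.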

[7] = read-out: Ezrin (EZR), EZR (gene 7430); experiment: LTEA_HepaRG_EZR: Life Technologies and Expression Analysis (LTEA) Assay for Ezrin (EZR) using HepaRG (AID 2283491)
Summary of the method: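 Gain or loss of EZR mRNA is scored relative to 0.5% DMSO in human HepaRG cultures treated 48 h with test chemicals in duplicate, eight half-log concentrations from 100 uM.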

CYP3A5 (gene 1577) = experiment: LTEA_HepaRG_CYP3A5: Life Technologies and Expression Analysis (LTEA) Assay for CYP3A5 using HepaRG (AID 2283493)
Summary of the method: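 qRT-PCR read-out: CYP3A5 transcript in HepaRG lysates, housekeeping-normalized (ACTB/GAPDH/POLR2A), fitted bidirectionally against 0.5% DMSO baseline. Exposure 48 h, eight half-log concentrations up to 100 uM, duplicates.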

[8] = read-out: Fatty Acid-Binding Protein 1 (FABP1), FABP1 (gene 2168); experiment: LTEA_HepaRG_FABP1: Life Technologies and Expression Analysis (LTEA) Assay for Fatty Acid-Binding Protein 1 (FABP1) using HepaRG (AID 2283494)
Summary of the method: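 qRT-PCR readout of FABP1 transcript (normalized to three housekeeping genes) after 48 h chemical exposure of HepaRG cells; eight concentrations, half-log steps, max 100 uM, 0.5% DMSO vehicle; gain or loss fitted relative to DMSO baseline.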

[9] = read-out: Cytochrome P450 4A22 (Homo sapiens) (UniProt Q5TCH4); experiment: LTEA_HepaRG_CYP4A22: Life Technologies and Expression Analysis (LTEA) Assay for Cytochrome P450 4A22 (CYP4A22) using HepaRG (AID 2283495)
Summary of the method: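 Cryopreserved HepaRG cells, plated and cultured 48 h, then switched to serum-free induction medium and treated 48 h (duplicates, up to 100 uM, half-log steps, 0.5% DMSO). Expression change of CYP4A22 was fitted bidirectionally against vehicle.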

[10] = read-out: Cytochrome P450 7A1 (Homo sapiens) (UniProt P22680); experiment: LTEA_HepaRG_CYP7A1: Life Technologies and Expression Analysis (LTEA) Assay for Cytochrome P450 7A1 (CYP7A1) using HepaRG (AID 2283496)
Summary of the method: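 Using 0.5% DMSO as vehicle and baseline, chemicals were tested in duplicate over an 8-point range from 100 uM on HepaRG cells for 48 h; qRT-PCR signals were normalised to ACTB, GAPDH and POLR2A.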

[11] = read-out: Glutathione S-Transferase (GSTA2), GSTA2 (gene 2939); experiment: LTEA_HepaRG_GSTA2: Life Technologies and Expression Analysis (LTEA) Assay for Glutathione S-Transferase (GSTA2) using HepaRG (AID 2283497)
Summary of the method: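 qRT-PCR readout of GSTA2 transcript, normalized to three housekeeping genes, fitted bidirectionally against 0.5% DMSO baseline. Differentiated HepaRG cells received compound for 48 h at 8 concentrations (top 100 uM, half-log steps).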

[12] = read-out: DNA damage-inducible transcript 3 (DDIT3), DDIT3 (gene 1649); experiment: LTEA_HepaRG_DDIT3: Life Technologies and Expression Analysis (LTEA) Assay for DNA damage-inducible transcript 3 (DDIT3) using HepaRG (AID 2283488)
Summary of the method: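 qRT-PCR readout (Fluidigm TaqMan), housekeeping-normalized to ACTB, GAPDH, POLR2A. HepaRG cells, 48 h exposure, 8-point half-log series from 100 uM in 0.5% DMSO, duplicates. Gain or loss of signal fitted against DMSO baseline.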

CYP4A11 (gene 1579) = experiment: LTEA_HepaRG_CYP4A11: Life Technologies and Expression Analysis (LTEA) Assay for CYP4A11 using HepaRG (AID 2283486)
Summary of the method: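 Readout is CYP4A11 mRNA induction or suppression (qRT-PCR, ACTB/GAPDH/POLR2A normalization) in human HepaRG cells after 48 h chemical treatment, concentrations to 100 uM in 0.5% DMSO, fitted bidirectionally against vehicle.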

[13] = read-out: Pro-epidermal growth factor (Homo sapiens) (UniProt P01133); experiment: LTEA_HepaRG_EGF: Life Technologies and Expression Analysis (LTEA) Assay for Epidermal growth factor (EGF) using HepaRG (AID 2283489)
Summary of the method: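 EGF expression changes in human HepaRG cells are scored by bidirectional fitting relative to 0.5% DMSO controls. Chemicals are tested at eight half-log concentrations up to 100 uM for 48 h in serum-free induction medium.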

[14] = read-out: Cytochrome P450 3A7 (Homo sapiens) (UniProt P24462); experiment: LTEA_HepaRG_CYP3A7: Life Technologies and Expression Analysis (LTEA) Assay for CYP3A7 using HepaRG (AID 2283492)
Summary of the method: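 Cells were thawed, plated, cultured 48 h, then treated for a further 48 h with chemicals (eight-point half-log series from 100 uM, 0.5% DMSO). RNA was isolated and CYP3A7 expression quantified by qRT-PCR normalised to ACTB, GAPDH and POLR2A.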

Measured: AC50

Sequence of Cytochrome P450 2C19 (Homo sapiens) (P33261 whole entry, looked up): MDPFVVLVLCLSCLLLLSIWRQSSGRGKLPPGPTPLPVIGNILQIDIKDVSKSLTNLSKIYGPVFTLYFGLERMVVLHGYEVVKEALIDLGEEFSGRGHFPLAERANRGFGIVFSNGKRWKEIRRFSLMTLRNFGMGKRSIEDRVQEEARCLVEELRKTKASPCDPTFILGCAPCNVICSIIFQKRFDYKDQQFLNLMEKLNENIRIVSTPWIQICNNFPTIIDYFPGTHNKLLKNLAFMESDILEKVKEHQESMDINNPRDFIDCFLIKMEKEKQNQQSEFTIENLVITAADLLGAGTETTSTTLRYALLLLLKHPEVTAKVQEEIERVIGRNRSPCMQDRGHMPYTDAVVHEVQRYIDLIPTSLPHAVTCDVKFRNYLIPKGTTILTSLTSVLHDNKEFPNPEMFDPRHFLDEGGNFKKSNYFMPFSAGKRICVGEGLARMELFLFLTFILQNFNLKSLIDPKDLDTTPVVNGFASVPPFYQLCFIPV
Sequence of Cytochrome P450 3A4 (Homo sapiens) (P08684 whole entry, looked up): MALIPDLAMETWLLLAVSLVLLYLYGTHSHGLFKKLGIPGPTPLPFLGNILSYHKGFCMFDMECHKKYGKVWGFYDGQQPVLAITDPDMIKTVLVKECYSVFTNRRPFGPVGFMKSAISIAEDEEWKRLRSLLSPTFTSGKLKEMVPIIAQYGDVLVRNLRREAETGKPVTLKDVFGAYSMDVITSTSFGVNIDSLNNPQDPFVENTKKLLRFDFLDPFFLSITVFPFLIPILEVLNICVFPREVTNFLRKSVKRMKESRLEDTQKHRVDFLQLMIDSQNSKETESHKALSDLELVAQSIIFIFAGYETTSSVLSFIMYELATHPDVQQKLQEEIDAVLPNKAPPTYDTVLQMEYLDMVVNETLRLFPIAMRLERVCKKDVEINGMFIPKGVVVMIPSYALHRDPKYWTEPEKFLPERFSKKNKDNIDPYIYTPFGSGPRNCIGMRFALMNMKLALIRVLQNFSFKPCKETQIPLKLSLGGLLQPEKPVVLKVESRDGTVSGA
Sequence of Cytochrome P450 3A7 (Homo sapiens) (P24462 whole entry, looked up): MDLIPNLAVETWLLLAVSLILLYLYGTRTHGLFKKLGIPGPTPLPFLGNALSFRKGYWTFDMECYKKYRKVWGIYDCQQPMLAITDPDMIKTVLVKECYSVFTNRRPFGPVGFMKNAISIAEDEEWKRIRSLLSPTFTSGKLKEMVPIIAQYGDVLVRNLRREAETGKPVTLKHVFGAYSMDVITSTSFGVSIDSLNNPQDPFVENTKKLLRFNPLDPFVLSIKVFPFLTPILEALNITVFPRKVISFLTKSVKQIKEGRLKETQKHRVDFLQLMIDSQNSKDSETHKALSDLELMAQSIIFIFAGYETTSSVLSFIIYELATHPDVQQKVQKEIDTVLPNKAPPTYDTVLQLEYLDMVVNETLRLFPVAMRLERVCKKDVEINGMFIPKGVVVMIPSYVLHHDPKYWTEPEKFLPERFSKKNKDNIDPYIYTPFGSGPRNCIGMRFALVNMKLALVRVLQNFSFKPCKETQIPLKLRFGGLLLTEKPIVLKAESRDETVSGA

CCCCCCCC=O
active: [1] 50 µM
not listed: [12] | CYP4A11 (gene 1579) | [13] | [14]
inactive: all other assays above

Oc1ccc2ccccc2c1N=Nc1ccccc1
active: [1] 0.232 µM | [3] 31.5 µM | [4] 9.92 µM | CYP2C8 (gene 1558) 9.55 µM | CYP2C9 (gene 1559) 9.92 µM | CYP2E1 (gene 1571) 21.5 µM | [5] 1.81 µM | [6] 3.53 µM | CYP3A5 (gene 1577) 8.1 µM | [8] 16.2 µM | [10] 16.3 µM | [11] 3.38 µM
inactive: [2] | [12] | [7] | [9]

O=[N+]([O-])C(CO)(CO)CO
active: [1] 28.6 µM
not listed: CYP2E1 (gene 1571) | [11] | CYP4A11 (gene 1579) | [13] | [14]
inactive: all other assays above

CCCCCC(=O)O
active: [1] 63.7 µM
not listed: CYP2E1 (gene 1571) | [9] | [12] | [14]
inactive: all other assays above

CCOC(=O)CCC(=O)OCC
active: [2] 87.3 µM | [3] 19.3 µM
not listed: CYP2E1 (gene 1571) | CYP4A11 (gene 1579)
inactive: all other assays above

CCNc1cccc(C)c1
not listed: [9] | [12] | CYP4A11 (gene 1579) | [13] | [14]
inactive: all other assays above

CCOC(=O)C(C)(C)Oc1ccc(Cl)cc1
active: [9] 25.7 µM
not listed: [4] | [5] | CYP4A11 (gene 1579)
inactive: all other assays above

CCCCCCCCCCCCCCCCCC(=O)O
not listed: CYP2E1 (gene 1571) | CYP4A11 (gene 1579) | [13] | [14]
inactive: all other assays above

CC(=O)C(C)=CC1C(C)=CCCC1(C)C (stereo not drawn)
not listed: [9] | CYP4A11 (gene 1579) | [13] | [14]
inactive: all other assays above

CCCCCCCCCCCCCO
not listed: CYP2E1 (gene 1571) | [9] | [14]
inactive: all other assays above

NS(=O)(=O)c1cc2c(cc1Cl)NCNS2(=O)=O
not listed: [1] | CYP4A11 (gene 1579) | [13]
inactive: all other assays above

COc1ccc(C)cc1N
active: [3] 25.6 µM
not listed: [9] | [11] | [12] | CYP4A11 (gene 1579) | [13]
inactive: all other assays above

FC(F)(F)C(F)(F)C(F)(F)C(F)(F)C(F)(F)C(F)(F)CCI
not listed: CYP2E1 (gene 1571) | [11] | [12] | [13]
inactive: all other assays above
